Source: the supplement of paper PMC11732987, “Enantioselective OTUD7B fragment discovery through chemoproteomics screening and high-throughput optimisation” (Communications Chemistry, 2025)

How the values were obtained:
Experiment in all cases: log2 ratio of Biotin-Ahx-Ub-VS probe labelling (fragment/DMSO); higher = less target engagement (more negative = stronger competition), active = hit call of the paper (q ≤ 0.05, log2 ratio ≤ -1)
Settings in all cases: compound concentration: 200 uM; treatment time: 3 h
USP34 = USP34 (UniProt Q70CQ2)
Chain of USP34 (Q70CQ2 whole entry, the tested form may be a part): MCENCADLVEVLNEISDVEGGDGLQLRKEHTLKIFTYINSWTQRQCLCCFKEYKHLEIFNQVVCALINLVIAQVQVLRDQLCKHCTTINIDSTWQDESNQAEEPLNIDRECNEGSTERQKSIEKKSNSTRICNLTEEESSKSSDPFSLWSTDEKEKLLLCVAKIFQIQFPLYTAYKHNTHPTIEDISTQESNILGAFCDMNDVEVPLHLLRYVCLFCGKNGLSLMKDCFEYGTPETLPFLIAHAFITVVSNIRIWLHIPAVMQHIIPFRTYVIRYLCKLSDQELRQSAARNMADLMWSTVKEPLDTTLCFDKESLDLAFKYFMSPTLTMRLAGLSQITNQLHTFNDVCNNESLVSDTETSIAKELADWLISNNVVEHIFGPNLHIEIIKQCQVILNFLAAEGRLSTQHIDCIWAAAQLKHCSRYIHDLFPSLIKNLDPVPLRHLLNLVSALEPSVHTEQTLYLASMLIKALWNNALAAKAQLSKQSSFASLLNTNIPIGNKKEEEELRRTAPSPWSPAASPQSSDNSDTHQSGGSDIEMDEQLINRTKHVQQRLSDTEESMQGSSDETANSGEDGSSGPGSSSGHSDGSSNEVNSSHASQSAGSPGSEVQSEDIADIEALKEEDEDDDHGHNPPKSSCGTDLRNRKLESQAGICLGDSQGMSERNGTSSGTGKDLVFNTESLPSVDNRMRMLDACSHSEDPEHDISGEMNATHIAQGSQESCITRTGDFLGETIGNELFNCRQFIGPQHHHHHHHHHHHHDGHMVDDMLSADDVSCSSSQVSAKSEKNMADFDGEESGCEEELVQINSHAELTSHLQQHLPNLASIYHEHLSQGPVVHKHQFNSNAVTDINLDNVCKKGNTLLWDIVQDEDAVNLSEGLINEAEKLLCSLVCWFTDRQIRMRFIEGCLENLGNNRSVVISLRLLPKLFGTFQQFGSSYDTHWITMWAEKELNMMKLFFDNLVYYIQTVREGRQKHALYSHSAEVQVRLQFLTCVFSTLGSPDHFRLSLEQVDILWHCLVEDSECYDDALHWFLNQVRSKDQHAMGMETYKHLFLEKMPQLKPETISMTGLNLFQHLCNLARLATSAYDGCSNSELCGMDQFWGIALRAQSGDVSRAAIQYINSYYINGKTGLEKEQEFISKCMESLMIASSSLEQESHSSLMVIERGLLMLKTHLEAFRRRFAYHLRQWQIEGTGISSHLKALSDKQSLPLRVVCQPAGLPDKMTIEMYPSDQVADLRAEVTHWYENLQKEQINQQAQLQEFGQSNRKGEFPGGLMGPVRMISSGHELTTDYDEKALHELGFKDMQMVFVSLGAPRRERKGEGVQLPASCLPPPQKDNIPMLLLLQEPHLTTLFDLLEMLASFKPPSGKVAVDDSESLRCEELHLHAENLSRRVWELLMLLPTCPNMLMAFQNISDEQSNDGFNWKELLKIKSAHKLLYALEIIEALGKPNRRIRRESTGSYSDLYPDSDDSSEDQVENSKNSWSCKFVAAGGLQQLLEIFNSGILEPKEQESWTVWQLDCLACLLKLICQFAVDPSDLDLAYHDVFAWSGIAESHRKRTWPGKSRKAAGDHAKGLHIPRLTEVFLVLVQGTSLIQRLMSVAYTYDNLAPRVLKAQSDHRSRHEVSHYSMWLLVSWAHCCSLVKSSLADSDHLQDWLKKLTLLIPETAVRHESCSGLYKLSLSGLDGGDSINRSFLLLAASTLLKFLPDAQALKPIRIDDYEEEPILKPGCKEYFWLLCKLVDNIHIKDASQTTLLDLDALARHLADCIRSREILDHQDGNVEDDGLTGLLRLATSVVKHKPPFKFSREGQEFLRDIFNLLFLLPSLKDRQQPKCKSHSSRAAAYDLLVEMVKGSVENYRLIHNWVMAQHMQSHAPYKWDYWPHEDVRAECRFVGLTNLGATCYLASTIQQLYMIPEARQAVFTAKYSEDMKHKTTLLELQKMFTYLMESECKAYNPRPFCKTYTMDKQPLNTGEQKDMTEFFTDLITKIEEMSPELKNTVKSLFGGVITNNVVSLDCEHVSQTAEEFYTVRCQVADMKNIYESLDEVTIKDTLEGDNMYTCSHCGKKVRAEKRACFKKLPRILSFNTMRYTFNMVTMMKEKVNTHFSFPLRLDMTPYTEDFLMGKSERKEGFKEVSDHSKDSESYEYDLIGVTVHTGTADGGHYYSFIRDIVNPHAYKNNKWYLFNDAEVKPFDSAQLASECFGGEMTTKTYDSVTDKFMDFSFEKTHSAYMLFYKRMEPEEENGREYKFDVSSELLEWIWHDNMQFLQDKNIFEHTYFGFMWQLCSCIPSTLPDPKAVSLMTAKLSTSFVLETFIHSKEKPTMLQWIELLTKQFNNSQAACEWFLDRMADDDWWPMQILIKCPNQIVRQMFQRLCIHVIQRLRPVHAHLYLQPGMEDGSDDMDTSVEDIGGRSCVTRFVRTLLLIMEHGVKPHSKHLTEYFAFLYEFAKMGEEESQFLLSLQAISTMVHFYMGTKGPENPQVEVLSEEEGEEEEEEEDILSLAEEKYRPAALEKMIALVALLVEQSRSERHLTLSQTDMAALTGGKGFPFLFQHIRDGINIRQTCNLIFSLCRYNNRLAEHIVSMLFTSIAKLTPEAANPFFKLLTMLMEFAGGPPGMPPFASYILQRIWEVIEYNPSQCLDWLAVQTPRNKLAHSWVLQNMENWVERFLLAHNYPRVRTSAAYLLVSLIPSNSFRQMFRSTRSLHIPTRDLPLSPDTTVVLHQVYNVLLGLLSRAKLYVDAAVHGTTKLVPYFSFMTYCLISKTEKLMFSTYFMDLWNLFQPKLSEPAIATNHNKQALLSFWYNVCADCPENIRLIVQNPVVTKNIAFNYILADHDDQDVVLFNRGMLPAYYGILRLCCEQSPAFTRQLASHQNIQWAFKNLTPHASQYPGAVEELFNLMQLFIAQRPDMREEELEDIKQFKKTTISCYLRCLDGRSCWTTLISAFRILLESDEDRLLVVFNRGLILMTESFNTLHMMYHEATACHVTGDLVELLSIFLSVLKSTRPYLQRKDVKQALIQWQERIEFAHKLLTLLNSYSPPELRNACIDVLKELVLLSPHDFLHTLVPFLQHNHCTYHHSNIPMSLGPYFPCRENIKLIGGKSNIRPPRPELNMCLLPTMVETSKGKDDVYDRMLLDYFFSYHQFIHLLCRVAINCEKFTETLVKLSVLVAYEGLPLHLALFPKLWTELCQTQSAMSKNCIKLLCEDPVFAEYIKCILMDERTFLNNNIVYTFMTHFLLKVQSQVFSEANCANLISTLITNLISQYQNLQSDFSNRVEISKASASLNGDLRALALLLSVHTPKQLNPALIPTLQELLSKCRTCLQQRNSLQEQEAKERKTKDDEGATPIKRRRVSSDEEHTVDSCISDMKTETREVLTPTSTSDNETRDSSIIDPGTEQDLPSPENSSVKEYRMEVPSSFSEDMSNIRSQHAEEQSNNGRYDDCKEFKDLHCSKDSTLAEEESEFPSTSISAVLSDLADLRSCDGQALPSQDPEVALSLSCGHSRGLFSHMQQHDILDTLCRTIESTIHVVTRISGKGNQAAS
Summary of the method: (§1)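 Fragment (200 µM) or vehicle was incubated for 3 h with triplicate HEK293T lysate samples of 495 µg, which were then treated with Biotin-Ahx-Ub-VS at 0.5 µM final for 1 h. Labelled DUBs were enriched on NeutrAvidin, digested with LysC and trypsin, and analysed by diaPASEF LC-MS/MS. Values are average log2 fragment/vehicle ratios from an unpaired t-test on global-median-normalised Spectronaut label-free quantities, using proteins with ≥2 unique peptides.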

USP36 = biological target: T1, USP36 (UniProt Q9P275)
T1 sequence (whole entry): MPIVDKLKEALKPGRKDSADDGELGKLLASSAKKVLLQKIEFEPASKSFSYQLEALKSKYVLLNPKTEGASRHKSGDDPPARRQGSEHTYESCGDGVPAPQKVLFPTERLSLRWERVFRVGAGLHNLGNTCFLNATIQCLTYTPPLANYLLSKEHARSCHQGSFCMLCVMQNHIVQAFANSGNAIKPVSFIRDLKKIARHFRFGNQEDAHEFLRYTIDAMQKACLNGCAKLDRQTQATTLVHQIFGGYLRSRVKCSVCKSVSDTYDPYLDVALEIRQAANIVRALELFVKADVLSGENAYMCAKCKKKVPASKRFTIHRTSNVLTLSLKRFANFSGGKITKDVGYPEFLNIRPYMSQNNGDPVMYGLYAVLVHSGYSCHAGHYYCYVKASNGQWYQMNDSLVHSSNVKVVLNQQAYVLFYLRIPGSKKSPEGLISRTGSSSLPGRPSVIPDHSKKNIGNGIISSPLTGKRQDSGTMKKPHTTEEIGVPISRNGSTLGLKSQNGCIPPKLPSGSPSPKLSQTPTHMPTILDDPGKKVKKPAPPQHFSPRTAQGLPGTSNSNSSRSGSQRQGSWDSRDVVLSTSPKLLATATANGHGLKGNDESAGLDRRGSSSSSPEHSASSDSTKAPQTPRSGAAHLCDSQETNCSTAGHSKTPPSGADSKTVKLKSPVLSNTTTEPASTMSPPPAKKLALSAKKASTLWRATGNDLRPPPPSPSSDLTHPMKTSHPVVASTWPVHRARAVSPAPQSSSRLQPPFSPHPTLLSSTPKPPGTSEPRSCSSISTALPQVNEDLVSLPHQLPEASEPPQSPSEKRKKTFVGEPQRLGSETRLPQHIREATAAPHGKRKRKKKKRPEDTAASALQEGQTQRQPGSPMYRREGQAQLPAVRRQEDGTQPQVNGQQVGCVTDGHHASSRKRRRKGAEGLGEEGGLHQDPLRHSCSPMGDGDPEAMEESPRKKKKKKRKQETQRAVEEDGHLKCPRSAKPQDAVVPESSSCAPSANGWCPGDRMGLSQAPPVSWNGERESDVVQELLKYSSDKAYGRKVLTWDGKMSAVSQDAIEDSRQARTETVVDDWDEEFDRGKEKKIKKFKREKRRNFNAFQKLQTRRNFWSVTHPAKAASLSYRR
Summary of the method: as §1

USP38 = biological target: T2, USP38 (UniProt Q8NB14)
T2 sequence (whole entry): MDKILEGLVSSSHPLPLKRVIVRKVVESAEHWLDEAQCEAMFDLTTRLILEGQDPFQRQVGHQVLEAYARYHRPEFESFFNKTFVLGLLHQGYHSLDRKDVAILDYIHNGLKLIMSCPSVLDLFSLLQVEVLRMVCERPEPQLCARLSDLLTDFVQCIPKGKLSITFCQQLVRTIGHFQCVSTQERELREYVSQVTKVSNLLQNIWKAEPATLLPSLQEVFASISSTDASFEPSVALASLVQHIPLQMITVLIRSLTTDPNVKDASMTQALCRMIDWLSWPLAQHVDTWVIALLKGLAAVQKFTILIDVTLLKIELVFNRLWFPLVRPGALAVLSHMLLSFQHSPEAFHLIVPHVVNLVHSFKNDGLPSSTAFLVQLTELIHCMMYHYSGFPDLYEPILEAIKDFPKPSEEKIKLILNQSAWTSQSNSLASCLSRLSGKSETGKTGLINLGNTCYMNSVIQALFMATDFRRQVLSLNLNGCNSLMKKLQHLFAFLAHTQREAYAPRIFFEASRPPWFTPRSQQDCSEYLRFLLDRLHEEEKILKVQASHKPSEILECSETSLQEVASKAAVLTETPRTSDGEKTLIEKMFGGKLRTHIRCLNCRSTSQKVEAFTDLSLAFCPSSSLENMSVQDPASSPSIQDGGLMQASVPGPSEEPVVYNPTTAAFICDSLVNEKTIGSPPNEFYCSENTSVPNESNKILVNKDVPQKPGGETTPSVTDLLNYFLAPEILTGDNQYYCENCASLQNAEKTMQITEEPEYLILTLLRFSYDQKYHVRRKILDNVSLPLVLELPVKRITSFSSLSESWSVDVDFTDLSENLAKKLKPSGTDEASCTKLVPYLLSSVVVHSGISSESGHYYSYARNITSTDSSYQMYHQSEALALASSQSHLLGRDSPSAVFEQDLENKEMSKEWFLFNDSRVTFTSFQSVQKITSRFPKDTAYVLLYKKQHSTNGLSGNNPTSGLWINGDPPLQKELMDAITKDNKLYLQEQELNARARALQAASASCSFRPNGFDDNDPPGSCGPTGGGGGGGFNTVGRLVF
Summary of the method: as §1

USP39 = biological target: T3, USP39 (UniProt Q53GS9)
T3 sequence (whole entry): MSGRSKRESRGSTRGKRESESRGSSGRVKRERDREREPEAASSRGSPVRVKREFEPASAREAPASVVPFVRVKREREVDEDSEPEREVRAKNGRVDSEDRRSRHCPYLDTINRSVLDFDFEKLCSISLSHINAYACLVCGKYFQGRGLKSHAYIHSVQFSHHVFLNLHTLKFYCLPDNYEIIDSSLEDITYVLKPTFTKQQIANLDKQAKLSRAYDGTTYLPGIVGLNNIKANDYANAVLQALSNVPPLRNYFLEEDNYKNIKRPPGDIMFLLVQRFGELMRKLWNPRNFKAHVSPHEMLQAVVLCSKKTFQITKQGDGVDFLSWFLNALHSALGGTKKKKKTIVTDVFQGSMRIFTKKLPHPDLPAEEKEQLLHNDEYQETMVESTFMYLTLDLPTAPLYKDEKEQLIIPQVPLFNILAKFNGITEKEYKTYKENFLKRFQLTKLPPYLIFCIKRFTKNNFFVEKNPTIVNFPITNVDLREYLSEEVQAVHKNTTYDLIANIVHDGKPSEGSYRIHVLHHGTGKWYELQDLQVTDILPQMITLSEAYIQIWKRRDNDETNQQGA
Summary of the method: as §1

USP4 = biological target: T4, USP4 (UniProt Q13107)
T4 sequence (whole entry): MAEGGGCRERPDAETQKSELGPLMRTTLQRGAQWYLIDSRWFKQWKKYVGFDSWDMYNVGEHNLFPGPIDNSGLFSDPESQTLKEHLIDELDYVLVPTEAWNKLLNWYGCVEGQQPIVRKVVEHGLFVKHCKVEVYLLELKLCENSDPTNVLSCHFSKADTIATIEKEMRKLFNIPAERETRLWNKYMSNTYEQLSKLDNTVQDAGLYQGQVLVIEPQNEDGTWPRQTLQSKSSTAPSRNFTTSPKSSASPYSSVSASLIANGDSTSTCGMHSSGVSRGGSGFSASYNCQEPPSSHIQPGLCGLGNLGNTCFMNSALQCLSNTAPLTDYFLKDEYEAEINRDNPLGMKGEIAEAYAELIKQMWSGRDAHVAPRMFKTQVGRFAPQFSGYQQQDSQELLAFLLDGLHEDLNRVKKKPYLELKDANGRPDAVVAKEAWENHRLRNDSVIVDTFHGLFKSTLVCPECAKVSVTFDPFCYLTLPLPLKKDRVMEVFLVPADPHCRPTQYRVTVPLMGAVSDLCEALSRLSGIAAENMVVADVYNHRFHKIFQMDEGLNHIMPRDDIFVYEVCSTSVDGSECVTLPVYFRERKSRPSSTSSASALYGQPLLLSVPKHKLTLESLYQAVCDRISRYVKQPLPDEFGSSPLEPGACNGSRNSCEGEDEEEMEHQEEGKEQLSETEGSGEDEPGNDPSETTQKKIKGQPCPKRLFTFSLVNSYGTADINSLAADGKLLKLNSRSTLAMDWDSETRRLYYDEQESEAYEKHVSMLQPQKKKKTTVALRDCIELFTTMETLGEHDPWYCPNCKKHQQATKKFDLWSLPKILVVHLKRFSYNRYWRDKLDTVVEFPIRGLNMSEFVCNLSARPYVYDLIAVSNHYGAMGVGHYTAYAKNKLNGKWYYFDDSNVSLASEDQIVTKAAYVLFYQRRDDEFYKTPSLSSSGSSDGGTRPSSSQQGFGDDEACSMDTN
Summary of the method: as §1

Measured: log2 ratio of Biotin-Ahx-Ub-VS probe labelling

O=C(CCl)Nc1ccccc1C(F)(F)F
inactive: USP34 -0.296 | USP36 0.187 | USP38 -0.0183 | USP39 0.198 | USP4 -0.1
